# High-throughput results (PubChem BioAssay)
# Only a selection was taken, and hits are over-represented in it overall.
# Ecoli WT expand = growth inhibitors of E. coli BW25113 wild type. 98,000 compounds, 0.15% hits. OD600 absorbance. growth inhibition, % at 100 µM;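 active = growth inhibition above about 50% at one test dose, limit read from the data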;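 also: growth measured after 20 h incubation at 37 °C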
# Mac1 fbg enh = increases human CD11b/CD18 adhesion to fibrinogen. AID 1499. 93,000 compounds, 0.07% hits. K562 CD11b/CD18 adhesion to fibrinogen, ATPlite luminescence. activation, % at 10 µM;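 active = 10 µM primary screen giving 50% or more activity, confirmed by 40% or more on retest at that dose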
# Cav3 T inh = inhibitors of human Cav3.2 T-type calcium channel; O95180; Cav3.2-expressing cells, Fluo-4 calcium fluorescence FDSS; stronger effect = lower value; B-score at 10 µM; 100,000 compounds, 4% hits; AID 449739;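 active = single-dose well whose peak fluorescence ratio is a statistical outlier from its plate by either plate-standardised score or position-corrected B-score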
# Mac1 fbg inh = CD11b/CD18-fibrinogen binding inhibition | P05107+P11215 | 93,000 compounds, 0.54% hits | K562 CD11b/CD18 adhesion to fibrinogen, ATPlite luminescence; Mn2+ added to activate the integrin | inhibition, % at 10 µM | AID 1497;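 active = primary inhibition of 50% or more at 10 µM, then 40% or more on retest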
# Numbers stand for hits; – = inactive; · = no result shown.
SMILES,Ecoli WT expand,Mac1 fbg enh,Cav3 T inh,Mac1 fbg inh
COCC(=O)Nc1sc2c(c1C(=O)OC)CCC(C)C2 (centres undefined),–,–,–,–
CCOC(=O)c1c(NC(=O)CSc2nnc(-c3ccco3)o2)sc(C)c1C,–,·,–,·
O=C(C1CCN(S(=O)(=O)c2ccc3c(c2)OCCO3)CC1)N1CCc2ccccc21,–,–,–,–
CCCC(C)C(=O)Nc1ccc2c(c1)OCCO2 (centres undefined),–,–,–,–
CN1CCN(c2ccc(Cl)cc2NC(=O)C2COc3ccccc3O2)CC1 (centres undefined),–,–,-4.5,–
Cc1ccc(C)c(NC(=S)NCc2ccc3c(c2)OCO3)c1,–,–,–,–
COc1ccc(C2SCC(=O)N2CC23CC4CC(CC(C4)C2)C3)cc1 (centres undefined),–,–,–,–
CCCOC(=O)C1NC(=O)N2C(C(=O)OCCC)C(C)(C)S[C@H]12 (some centres undefined),·,·,–,·
CCOc1ccc(C2Sc3ccccc3NC3=C2C(=O)OC3)cc1 (centres undefined),–,–,-4.1,–
COc1ccc(-n2c(Cc3cccn3C)nnc2SCC(=O)Nc2nc(C)cs2)cc1,–,–,·,–
O=C1C=C(c2ccccc2)OC(=O)C1C(=O)c1ccccc1 (centres undefined),·,·,–,·
Cc1cccc(NC(=O)COC(=O)Cc2cccc(C(F)(F)F)c2)c1C,·,–,·,–
CCOC(=O)c1c(/N=C/c2cccc(C)c2O)sc2c1CCN(C)C2,·,–,·,–
Cc1ccc(C2=[N+]([O-])C3(CCCCC/C3=N\NC(N)=S)N(O)C2(C)C)o1 (centres undefined),–,–,·,–
Cc1ccc(S(=O)(=O)NCC(=O)OC(C(=O)c2ccccc2)c2ccccc2)cc1 (centres undefined),–,–,-3.5,–
Cc1ccc(/C=N/NC(=O)c2csc3c2CCCC3)cc1,–,–,-4.9,–
Cc1ccccc1NC(=O)c1ccc(-n2cncn2)nc1,–,–,·,–
COc1ccc(S(=O)(=O)Nc2ccccc2C(=O)NCc2ccco2)cc1Br,–,–,-3.8,–
CCOC(=O)C1=NN(c2cccc(C)c2)C2(S1)SC(C(C)=O)=C(C)N2c1ccccc1 (centres undefined),–,–,-3.5,–
COC(=O)c1c(NC(=O)CSc2nnc(-c3ccco3)n2Cc2ccccc2)sc(C)c1C,–,–,-4.5,–
CCC(C)NC(=O)c1ccccc1NC(=O)COc1ccc(OC)cc1 (centres undefined),–,–,–,–
CC1CN(c2nc3ccccc3nc2C(C#N)C(=O)NCc2ccc3c(c2)OCO3)CC(C)O1 (centres undefined),–,–,-7.9,–
Cc1ccc(CN(Cc2cc3cc4c(cc3[nH]c2=O)OCCO4)Cc2nnnn2Cc2ccco2)cc1,–,–,–,–
COc1ccc(S(=O)(=O)C(C#N)c2nc3ccccc3nc2N2CCCCC2)cc1 (centres undefined),–,–,-4.8,–
Cc1ccc(S(=O)(=O)N(CC(=O)N2CCN(c3ccccc3F)CC2)C2CCCCC2)cc1,–,–,-4.7,–
SMILES,Ecoli WT expand,Mac1 fbg enh,Cav3 T inh,Mac1 fbg inh
CCOC(=O)c1c(NC(=O)CSc2nnc(Cc3ccccc3)o2)sc(C)c1C,·,·,-4.5,·
CC(CCc1ccccc1)NC(=O)CN1CCN(Cc2ccc(Cl)cc2)C1=O (centres undefined),–,–,-8.2,–
CC1=C(CC(=O)O)c2cc(F)ccc2/C1=C\c1ccc(S(C)=O)cc1 (centres undefined),·,·,–,·
O=C(COC(=O)c1cc(=O)[nH]c(=O)[nH]1)NCc1ccccc1,·,–,·,–
O=C(NCc1ccccn1)C1CCN(Cc2cnn(-c3ccccc3)c2-n2cccc2)CC1,–,–,–,–
CCn1cc(CNC(=O)/C=C/c2ccc([N+](=O)[O-])cc2)cn1,·,–,·,–
Cc1ccc(-n2nnnc2SC(C)C(=O)Nc2ccc(Cl)cn2)cc1 (centres undefined),–,–,-4.1,–
CCOc1ccc(C2=Nn3c(nnc3-c3ccccc3OC)SC2)cc1,–,–,-5.3,–
CN(C)c1ccnc(-n2cccc2/C=N/OCc2ccc(F)cc2Cl)c1C#N,–,–,-5.4,–
CCOC(=O)C1=C(c2ccccc2)Nc2ncnn2C1c1cccc(OC)c1OC (centres undefined),–,–,3.4,–
O=S(=O)(NC1CC2CCC1C2)c1ccc(Br)s1 (centres undefined),–,–,-4.9,–
Cc1c(C)n(CC(O)CN2C(=O)c3ccccc3S2(=O)=O)c2ccccc12 (centres undefined),–,–,-6.83,–
CCOC(=O)C1=C(C)N(CC(C)C)C(=O)/C1=C\c1ccc(OCC(=O)Nc2ccccc2)cc1,–,·,-5.51,·
